A short description of test [1]: qHTS assay to identify small molecule antagonists of the estrogen related receptor (ERR) signaling pathway from Tox21 library - cell viability counter screen (AID 1224834). Also: nearly all actives have a fitted effect of over 30% in size. Also: potency is read from the fitted curve at half-maximal effect. The gist of the method:
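ERR cells, 2,000/well; 6 h settle at 37 C/5% CO2; pin-tool compound transfer in DMSO; 17.5 h at 37 C; CellTiter-Fluor, 30 min; fluorescence intensity.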
On the technique in general: Quantitative high-throughput screening tests each substance at several concentrations.

The target in test [2] is Luciferin 4-monooxygenase (Photinus pyralis) (UniProt P08659). The test can be described thus: qHTS assay to identify small molecule inhibitors of firefly luciferase (AID 1224835). Also: nearly all actives have a fitted effect of over 25% in size. Also: potency is read from the fitted curve at half-maximal effect. In a few lines:
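Inhibition of purified Photinus luciferase is measured by luminescence. Substrate levels (D-luciferin, ATP) sit at their KM values. Each compound is tested in a concentration series.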

The nature of test [3]: qHTS assay to identify small molecule agonists of the constitutive androstane receptor (CAR) signaling pathway - cell viability counter screen (AID 1224836). Also: nearly all actives have a fitted effect of over 45% in size. Also: potency is read from the fitted curve at half-maximal effect. In a few lines:
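Cell viability multiplexed with the CAR agonist screen: CellTiter-Fluor fluorescence after 23 hr at 37 C. HepG2-CYP2B6-hCAR cells got compounds at 15 concentrations with PK11195 at 0.75 uM final.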

The nature of test [4]: qHTS assay to identify small molecule antagonists of the constitutive androstane receptor (CAR) signaling pathway - cell viability counter screen (AID 1224837). Also: nearly all actives have a fitted effect of over 45% in size. Also: potency is read from the fitted curve at half-maximal effect. In a few lines: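 Viability was measured with CellTiter-Fluor in a HepG2 line carrying stably transfected hCAR and a CYP2B6-2.2kb construct. Cells were exposed for 23 hr at 37 C to 15 compound concentrations with 50 nM CITCO as agonist.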

In test [5] the target is Nuclear receptor subfamily 1 group I member 3 (Homo sapiens) (UniProt Q14994). The test can be described thus: qHTS assay to identify small molecule antagonists of the constitutive androstane receptor (CAR) signaling pathway (AID 1224838).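 Also: HepG2 cells stably expressing hCAR with CYP2B6 luciferase reporter stimulated by CITCO; nearly all actives have a fitted effect of over 40% in size.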 Also: potency is read from the fitted curve at half-maximal effect. In a few lines: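 Antagonist mode used CITCO at a final 50 nM to activate CAR in human hepatoma HepG2 cells carrying stable hCAR and a 2.2 kb CYP2B6 promoter-luciferase construct. Compounds were tested at 15 concentrations over 24 h, with luminescence as the end point.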
Chain of Nuclear receptor subfamily 1 group I member 3 (Homo sapiens) (Q14994 whole entry, looked up): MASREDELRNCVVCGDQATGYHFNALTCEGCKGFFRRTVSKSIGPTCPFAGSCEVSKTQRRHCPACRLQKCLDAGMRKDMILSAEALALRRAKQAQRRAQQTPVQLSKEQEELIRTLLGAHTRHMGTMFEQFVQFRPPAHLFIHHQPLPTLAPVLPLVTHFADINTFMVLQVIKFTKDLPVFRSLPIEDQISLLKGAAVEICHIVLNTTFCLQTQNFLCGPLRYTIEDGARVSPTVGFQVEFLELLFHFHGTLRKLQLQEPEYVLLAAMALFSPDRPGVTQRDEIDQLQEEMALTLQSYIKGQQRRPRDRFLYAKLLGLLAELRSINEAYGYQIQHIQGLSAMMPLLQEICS

The target is the same in test [6]. The test can be described thus: qHTS assay to identify small molecule agonists of the constitutive androstane receptor (CAR) signaling pathway (AID 1224839). Also: nearly all actives have a fitted effect of over 15% in size. In a few lines: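 Luminescent ONE-Glo read-out after 24 hr, 37 C exposure of double-stable HepG2-CYP2B6-hCAR reporter cells to a 15-point compound series, in the presence of 0.75 uM PK11195 (final).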
A short description of test [7]: qHTS assay to identify small molecule antagonists of the estrogen related receptor signaling pathway with the pleiotropic PPARgamma coactivator (PGC) from Tox21 10K library - cell viability counter screen (AID 1224840; active = well fitted cell-killing curve with a large enough effect in the repeat runs, not every such curve was filed as active; also: nearly all actives have a fitted effect of over 40% in size; also: potency is read from the fitted curve at half-maximal effect). In a few lines:
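Multiplexed viability counter screen in the PGC/ERR cell line: cells treated with DMSO-dissolved compounds for 17.5 hours at 37 C, then viability measured as CellTiter-Fluor fluorescence.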

The nature of test [8]: qHTS assay to identify small molecule antagonists of the estrogen related receptor signaling pathway with the pleiotropic PPARgamma coactivator (PGC) from Tox21 10K library (AID 1224841; call rule not given here; also: actives are mostly falling curves and most rising ones were filed inactive; nearly all actives have a fitted effect of over 50% in size; also: potency is read from the fitted curve at half-maximal effect). The gist of the method:
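Steps: plate 2,000 PGC/ERR cells per well; incubate 6 h at 37 C with 5% CO2; transfer compounds from DMSO stocks by pin tool; incubate 18 h at 37 C; add One-Glo; measure luminescence 30 min later.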

Test [9] can be described thus: qHTS assay to identify small molecule agonists of the estrogen related receptor signaling pathway with the pleiotropic PPARgamma coactivator (PGC) from Tox21 10K library (AID 1224842). Also: nearly all actives have a fitted effect of over 15% in size. In a few lines: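 Luminescence from One-Glo (30 min, room temperature) measured after PGC/ERR cells had 18 h at 37 C with pinned compound (23 nL in DMSO). Cells had been seeded at 2,000 per well and pre-incubated 6 h.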

The target in test [10] is Thyrotropin receptor (Homo sapiens) (UniProt P16473). The test is described as follows: qHTS assay to identify small molecule agonists of the thyroid stimulating hormone receptor (TSHR) signaling pathway (AID 1224843; calls by dose curve; also: nearly all actives have a fitted effect of over 45% in size). In a few lines:
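A cell-based cAMP HTRF format was run in TSHR-transfected HEK293 cells, 800 per well. Treatment: 30 min, room temperature. Detection: 1 h with labelled cAMP and anti-cAMP cryptate. Concentration-response over 15 points, three replicates.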

Test [11] is described as follows: qHTS assay to identify small molecule agonists of the hypoxia (HIF-1) signaling pathway - cell viability counter screen (AID 1224844; calls by dose curve; also: nearly all actives have a fitted effect of over 50% in size). The gist of the method:
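Cytotoxicity was measured in parallel with the HRE-driven beta-lactamase readout: after 17 hrs of compound exposure at 37C, HRE-bla ME-180 cells received CellTiter-Glo and luminescence was recorded 30 min later.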

Test [12] in a line: qHTS assay to identify small molecule agonists of H2AX (AID 1224845; active = well fitted activation curve with a large enough effect in the signal ratio in the repeat runs, not every such curve was filed as active; the % refers to the signal ratio). The gist of the method: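 Phospho-H2AX Ser139 measured by HTRF (ex 320 nm; em 665 and 620 nm) after 24 hr antibody incubation. Compounds, 15 concentrations, 0.76% DMSO, were applied to CHO-K1 cells for 3hr at 37C before lysis.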
Test [13] is described as follows: qHTS assay to identify small molecule agonists of the hypoxia (HIF-1) signaling pathway (AID 1224846; active = well fitted activation curve with a large enough effect in the signal ratio in the repeat runs, not every such curve was filed as active; the % refers to the signal ratio). In a few lines: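 Compounds from the Tox21 10K library, dissolved in DMSO, are tested for induction of a hypoxia response element–controlled beta-lactamase reporter in ME-180 cells. Exposure lasts 17 hrs at 37C after a 5 hr settling period, followed by CCF4-AM FRET substrate.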

Test [14] is described as follows: qHTS assay to identify small molecule agonists of H2AX - cell viability counter screen (AID 1224847; calls by dose curve; also: nearly all actives have a fitted effect of over 30% in size; also: potency is read from the fitted curve at half-maximal effect). In a few lines: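 Counter-screen for viability: CellTiter-Glo ATP luminescence read after 3 h compound treatment (15-point titration, 0.76% DMSO final) of CHO-K1 cells at 37C, with 30 min room-temperature reagent incubation.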
Test [15] is described as follows: qHTS assay to identify small molecule antagonists of the estrogen related receptor (ERR) signaling pathway from Tox21 library (AID 1224848). Also: nearly all actives have a fitted effect of over 50% in size. Also: potency is read from the fitted curve at half-maximal effect. The gist of the method: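 ERR cell line, 2,000 cells/well. 6 h settle, then compound (DMSO) added; 18 h at 37 C; ONE-Glo luminescence after 30 min RT.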
Test [16] is described as follows: qHTS assay to identify small molecule agonists of the estrogen related receptor (ERR) signaling pathway from Tox21 library (AID 1224849; calls by dose curve; also: nearly all actives have a fitted effect of over 15% in size). Conditions: ERR reporter cell line, ONE-Glo luciferase, 18 h; at 92.4 µM (top of the series) unless noted. In a few lines:
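Cells carrying the ERR reporter were plated and allowed to settle for 6 h, exposed to library compounds for 18 h at 37 C, then lysed with ONE-Glo and luminescence measured.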

A short description of test [17]: qHTS RealTime-Glo MT Cell Viability Assay in HepG2 cells - 24 hour (AID 1224867). Also: nearly all actives have a fitted effect of over 50% in size. In a few lines: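 qHTS, HepG2, 600 cells/well, RealTime-Glo (NanoLuc + prosubstrate) added with cells; 5 h preincubation; DMSO compound addition; 37 C; luminescence at 0/8/16/24/32/40 h.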
A short description of test [18]: qHTS RealTime-Glo MT Cell Viability Assay in HEK293 cells - 32 hour (AID 1224868). The gist of the method:
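Assay medium contained NanoLuc luciferase plus cell-permeant prosubstrate, added with HEK293 cells at 600 cells/well. After 5 h at 37 C/5% CO2 compounds were added; plates stayed at 37 C for 40 h with serial luminescence reads.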

A short description of test [19]: A CellTox Green Cytotoxicity Assay to monitor cytotoxicity in HEK293 cells - 0 hour (AID 1224869). Also: nearly all actives have a fitted effect of over 50% in size. In a few lines: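 Cells (HEK293, 600/well) and dye reagent are dispensed together. After 5 h at 37 C, 23 nL compound is pinned in. Plates stay at 37 C for 40 h with fluorescence read at 0h, 8h, 16h, 24h, 32h and 40h.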
Test [20] in a line: qHTS assay to identify small molecule agonists of the estrogen related receptor signaling pathway with the pleiotropic PPARgamma coactivator (PGC) (AID 1224823). In a few lines:
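Luminescence readout (One-Glo, 30 min RT) from PGC/ERR cell line treated 18 h at 37 C with pin-tool-delivered DMSO compound solutions; cells plated 6 h before dosing. Quantitative HTS format.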

The structures appear in SMILES notation. Unmarked numbers belong to inactive results. Inconclusive results are not listed. Calls of active or inactive are those of the source. Unless noted, calls follow the shape of the dose curve; as a rule, active = well fitted curve in the direction sought with a large enough effect in the repeat runs; inconclusive = weak or mixed curves; inactive = no such curve, though single readings can be large; an effect the other way counts as inactive or inconclusive.

Here are results for 7 compounds from PubChem BioAssay (Tox21).
% is scaled to controls: 0 for no effect and ±100 for the full control effect.

Chain of Luciferin 4-monooxygenase (Photinus pyralis) (P08659 whole entry, looked up): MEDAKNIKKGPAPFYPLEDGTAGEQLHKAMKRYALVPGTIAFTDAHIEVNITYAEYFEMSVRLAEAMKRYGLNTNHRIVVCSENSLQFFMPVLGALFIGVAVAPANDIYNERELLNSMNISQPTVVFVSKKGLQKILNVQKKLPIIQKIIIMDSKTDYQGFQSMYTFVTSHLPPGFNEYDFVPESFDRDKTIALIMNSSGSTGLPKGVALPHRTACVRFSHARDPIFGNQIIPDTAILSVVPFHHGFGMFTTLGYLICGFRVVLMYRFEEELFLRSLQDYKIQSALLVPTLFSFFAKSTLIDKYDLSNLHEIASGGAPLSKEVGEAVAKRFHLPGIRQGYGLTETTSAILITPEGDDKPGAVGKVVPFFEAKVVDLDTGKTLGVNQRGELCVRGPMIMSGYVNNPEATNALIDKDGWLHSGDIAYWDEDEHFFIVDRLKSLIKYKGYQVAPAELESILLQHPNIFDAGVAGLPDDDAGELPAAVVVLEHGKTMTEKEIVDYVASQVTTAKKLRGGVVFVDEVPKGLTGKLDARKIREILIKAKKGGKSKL
Chain of Thyrotropin receptor (Homo sapiens) (P16473 whole entry, looked up): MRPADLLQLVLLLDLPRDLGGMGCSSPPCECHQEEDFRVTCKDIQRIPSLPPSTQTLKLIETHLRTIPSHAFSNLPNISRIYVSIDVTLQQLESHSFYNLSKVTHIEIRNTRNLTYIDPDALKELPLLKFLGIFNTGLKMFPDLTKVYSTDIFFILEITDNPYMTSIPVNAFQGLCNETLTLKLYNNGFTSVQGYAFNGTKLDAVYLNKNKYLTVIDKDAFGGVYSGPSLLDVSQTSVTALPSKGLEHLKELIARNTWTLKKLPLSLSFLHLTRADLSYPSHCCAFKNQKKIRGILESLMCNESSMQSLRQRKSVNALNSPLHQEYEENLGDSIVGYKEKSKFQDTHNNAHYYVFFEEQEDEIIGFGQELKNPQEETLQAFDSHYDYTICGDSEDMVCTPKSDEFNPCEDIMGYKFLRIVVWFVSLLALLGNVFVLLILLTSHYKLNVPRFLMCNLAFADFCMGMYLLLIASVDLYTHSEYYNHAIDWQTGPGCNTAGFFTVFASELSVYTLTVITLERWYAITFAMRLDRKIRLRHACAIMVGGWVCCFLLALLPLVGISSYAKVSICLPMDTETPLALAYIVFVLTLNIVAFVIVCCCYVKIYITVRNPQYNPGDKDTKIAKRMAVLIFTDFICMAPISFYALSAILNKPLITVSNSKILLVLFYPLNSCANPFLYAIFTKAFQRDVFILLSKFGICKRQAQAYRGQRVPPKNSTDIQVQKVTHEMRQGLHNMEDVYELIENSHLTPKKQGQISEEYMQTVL

For the compound `CC(=O)Oc1cccc(O)c1`, the Potency result in test [1], in test [2], in [3], in test [4], in test [5] and in test [6] was “inactive” in each case. The Potency result in [7], in [8], in [9], in test [10], in test [11] and in [12] was “inactive” each time. In addition, the Potency result in [14], in test [15], in test [17], in test [18] and in [19] was “inactive” in each case. In addition, in test [13], the compound was classed as inactive. The activity change, positive = activation in test [16] was 5.58% [at 42.5 µM].

For the compound `CC(C)CC(O)CC(C)C`, the Potency entry in [1], in test [2], in test [3], in test [4], in test [5] and in [6] was “inactive” in each case. Besides, the Potency result in test [7], in test [8], in test [9], in [10], in test [11] and in test [12] was “inactive” in each case. Further, the Potency result in test [14], in [15], in test [17] and in test [18] was “inactive” in each case. For the same compound, the result in test [13] was inactive. In test [16], the activity change, positive = activation is 2.06%.

Consider `CCN(Cc1cccc(S(=O)(=O)O)c1)c1ccc(C(=C2C=CC(=[N+](CC)Cc3cccc(S(=O)(=O)O)c3)C=C2)c2ccc(O)cc2S(=O)(=O)[O-])cc1`, for which the Potency is 16.6 µM (active) in test [1]; 10.8 µM (active) in test [2]; 16.6 µM (active) in test [3]; 29.5 µM (active) in [4]; 11.7 µM (active) in test [5]; 33.1 µM (active) in test [7]. For the same compound, the Potency was 16.6 µM (active) in test [8], 19.4 µM (active) in [14] and 16.6 µM (active) in test [15]. Moreover, the Potency result in test [6], in test [9], in test [17], in test [18] and in [19] was “inactive” each time. The outcome in [13] was inactive. In [16], the activity change, positive = activation was -59.2% [at 42.5 µM].

For the compound `Nc1ccc(NC(=O)c2ccc(N)cc2)cc1`, the Potency entry in test [1], in test [3], in test [4], in test [5], in test [6] and in test [7] was “inactive” each time. Moreover, the Potency entry in [8], in test [9], in test [11], in test [14], in test [15] and in [17] was “inactive” in each case. Moreover, the Potency entry in [18] and in test [19] was “inactive” throughout. For the same compound, in [2], the Potency is 40 µM (active). Besides, in [13], the outcome was inactive.

Take `O=C(O)c1cccc(Oc2ccccc2)c1`: the Potency entry in test [1], in test [2], in [3], in test [4], in test [5] and in test [6] was “inactive” each time. For the same compound, the Potency entry in test [7], in test [8], in test [9], in test [10], in test [11] and in test [12] was “inactive” each time. In addition, the Potency result in [15], in [17] and in test [18] was “inactive” in each case. The outcome in test [13] was inactive. For the same compound, the activity change, positive = activation in [16] is -1.12%.

Regarding `CC(=O)OC(C)C[N+](C)(C)C` (stereo unspecified), the outcome in test [20] was inactive. Besides, the Potency result in test [1], in test [2], in [3], in test [4], in test [5] and in [6] was “inactive” throughout. The Potency result in test [7], in test [8], in [9], in [11], in test [12] and in [14] was “inactive” throughout. Besides, the Potency entry in [15], in test [17] and in test [18] was “inactive” throughout. Besides, in test [16], the activity change, positive = activation is 7.44% [at 42.5 µM].

As for `Cc1c[nH]c2ccccc12`, the Potency entry in test [1], in [2], in test [3], in test [4], in [5] and in test [6] was “inactive” throughout. Also, the Potency result in test [7], in test [9], in test [10], in test [11], in test [12] and in [14] was “inactive” throughout. In addition, the Potency entry in test [15], in test [17], in test [18] and in test [19] was “inactive” in each case. Besides, the compound was called inactive in test [13]. In addition, in test [16], the activity change, positive = activation is 0.349% [at 42.5 µM].
